Assay results from ChEMBL document CHEMBL3433997, “St. Jude Leishmania screening dataset” (2016).

Molecular target: Solute carrier family 2, facilitated glucose transporter member 1 (Homo sapiens) (UniProt P11166)
Assay: ST_JUDE_LEISH: Cytotoxicity at 2uM final concentration against transgenic Leishmania Mexicana promastigotes LmGLUT1 that are glucose transport deficient and complemented with the human glucose transporter GLUT1. Activity is measured by DNA content using SYBR green in vitro
Assay type: functional

Chain of Solute carrier family 2, facilitated glucose transporter member 1 (Homo sapiens) (P11166 whole entry): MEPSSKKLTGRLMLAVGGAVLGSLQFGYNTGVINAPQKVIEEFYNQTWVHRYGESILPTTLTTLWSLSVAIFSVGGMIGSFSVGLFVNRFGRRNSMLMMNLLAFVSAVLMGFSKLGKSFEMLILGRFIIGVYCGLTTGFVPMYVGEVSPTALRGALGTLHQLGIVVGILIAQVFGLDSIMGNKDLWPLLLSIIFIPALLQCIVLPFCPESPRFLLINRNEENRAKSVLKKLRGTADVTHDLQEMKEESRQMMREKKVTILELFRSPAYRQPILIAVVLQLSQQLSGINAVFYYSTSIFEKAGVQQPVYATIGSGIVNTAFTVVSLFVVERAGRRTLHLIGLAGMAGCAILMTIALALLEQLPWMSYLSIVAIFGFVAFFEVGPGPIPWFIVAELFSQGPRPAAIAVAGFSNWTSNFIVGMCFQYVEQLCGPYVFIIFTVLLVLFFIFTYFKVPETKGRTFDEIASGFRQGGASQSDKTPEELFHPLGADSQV

| Structure (SMILES) | inhibition |
| --- | --- |
| CCNc1cc(C)nc(Nc2ccc(NC(=O)Cc3ccc(OC)cc3)cc2)n1 | 10.8% |
| CC1CCc2c(C(=O)Nc3c(F)cc(F)cc3Br)csc2C1 (stereo not given) | -0.18% |
| CCN(CC)CCN(Cc1ccc(-c2ccc(Cl)cc2)cc1)C(=O)Cn1c(CCc2cccc(F)c2F)nc(=O)c2ccccc21 | -2.54% |
| N=C(N)NC(=O)Nc1cc(Cl)c(Br)c(Cl)c1 | 3% |
| CCCCSc1c(CNCCCCCCNCc2ccc3ccccc3c2SCCCC)ccc2ccccc12 | 10.7% |
| CC(C)CNCc1cccc(-c2ccc(CNc3ccc4ncccc4c3)cc2)c1 | 1.45% |
| Cc1cc(Br)c(OCCCON2C(=N)N=C(N)NC2(C)C)c(Br)c1 | 2.66% |
| CN1CCN(CC(=O)Nc2ccc(-c3cccc(-c4nc5cc(C(F)(F)F)ccc5[nH]4)c3)cc2)CC1 | 0.66% |
| CCN1CCN(c2cc(C)c3cc(NC(=O)c4cncc(Br)c4)ccc3n2)CC1 | -0.07% |
| COCCNC(=O)c1ccc(OC2CCN(Cc3ccc(F)c(F)c3)CC2)c(Cl)c1 | 0.95% |
| CCNc1cc(C(=O)N[C@@H](Cc2ccccc2)[C@H](O)CNC2CC3CCC2C3)cc(N2CCCCS2(=O)=O)c1 (stereo not given in full) | 1.78% |
| Cc1nnnn1-c1ccc(C(=O)N2CCC3(CC2)CN(Cc2ccc(Cl)c(Cl)c2)C(=O)O3)cc1 | 8.95% |
| CC(C)(C(=O)Nc1ccc(N2CCC3(CCCN(CC4CC4)C3)CC2)c(Cl)c1)c1cccc(C(F)(F)F)c1 | 0.2% |
| CN(C)CCc1coc2ccc(C(=O)Nc3ccc(-c4ccc(O)cc4)cc3)cc12 | 4.69% |
| O=C(NC1CC1)c1ccc(N2CCC(COc3cccc(F)c3)CC2)nc1 | 5.26% |
